Hit rate of the full screen: of about 310,000 compounds, about 11,000 (3.5%) were called active. Roughly 4% stayed inconclusive and do not appear here. The full list was thinned out, with actives kept by preference. Values without a mark were called inactive. Calls come from the whole dose curve; as a rule, active = well fitted inhibition curve with a large enough effect; inconclusive = small, poorly fitted or top-dose-only effect, or another doubt; inactive = no such curve, though single readings can be large or run the other way.
Potency is the fitted concentration of half-maximal effect.

The assay concerns the target 4'-phosphopantetheinyl transferase ffp (Bacillus subtilis) (UniProt Q9F4F7). Description: qHTS Assay for Inhibitors of Bacillus subtilis Sfp phosphopantetheinyl transferase (PPTase).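 For largest response in the series, negative = inhibition: 0% = enzyme reaction without inhibitor and -100% = no enzyme wells.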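 Note: the enzyme is Sfp with the accession as filed and its product quenches rhodamine fluorescence.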 Conditions: Biochemical Sfp PPTase activity. In short, it runs like this:
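After 15 min at room temperature with compound, 15 nM Sfp received 5 uM rhodamine-CoA plus 12.5 uM BHQ-2-ybbR (50 mM Hepes pH 7.6, 10 mM MgCl2). Rate came from the fluorescence difference over 30 min, ex 525/em 598 nm.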
A general note: Quantitative high-throughput screening tests each substance at several concentrations.
On to `Cc1nc2ccc(NC(=S)N3CCC(C)CC3)cc2nc1C`, for which the largest response in the series, negative = inhibition is 15.4%.
On to `O=C(NC(=S)NC1CCS(=O)(=O)C1)c1cccc([N+](=O)[O-])c1` (configuration not stated), for which the largest response in the series, negative = inhibition was -2.6%.
For the compound `O=C(c1ccco1)N1CCN(C(=O)c2cc(-c3ccccc3F)no2)CC1`, the largest response in the series, negative = inhibition was 1.68%.
With `Cn1sc(=O)c2cc(S(=O)(=O)NC3CC3)ccc21`, the Potency was 11.2 µM (active).
For `CC1CC(C)CN(C(=O)C2CC(=O)N(c3ccc(F)cc3)C2)C1` (configuration not stated), the largest response in the series, negative = inhibition was 0.935%.
On the same count and under the same terms, in the case of `CCC(CC)C(=O)Nc1c2c(nn1-c1ccc(C)cc1)CS(=O)(=O)C2` it was 4.15%.
As for `O=C(O)C1CC=CCC1C(=O)Nc1ccccc1C(=O)N1CCN(c2ccccc2)CC1` (configuration not stated), the largest response in the series, negative = inhibition was 22.9%.
On the same count and under the same terms, in the case of `CCOC(=O)c1c(C)nc(-c2ccccc2)nc1NC(=O)C(C)C` it was -3.48%; in that of `Cc1ccc(NC(=O)O[C@@H]2C(=O)c3cc(Br)ccc3O[C@H]2c2ccc3c(c2)OCO3)cc1Br`, -5.42%; in that of `O=C1CCC([N+](=O)[O-])C(c2ccccc2Br)N1` (configuration not stated), 15.7%.
As for `S=c1[nH]nc(COc2ccccc2)n1-c1ccccc1`, the largest response in the series, negative = inhibition was 21.2%.
Regarding `CCN(CC)c1ccc(/C=N/Nc2nc(C)cc(C)n2)c(O)c1`, the largest response in the series, negative = inhibition was -14.7%.
Consider `Cc1ccc2c(=O)cc(C(=O)NCCc3ccc(S(N)(=O)=O)cc3)oc2c1C`, for which the largest response in the series, negative = inhibition is 15.4%.
On to `CC(C)[C@H](NC(=O)N1c2ccccc2NC(=O)[C@@H]1C(C)C)C(=O)N[C@H](C(=O)O)c1ccccc1`, for which the largest response in the series, negative = inhibition was 21%.
Turning to `COc1ccc(N(C(=O)c2cccnc2)S(=O)(=O)c2ccc3c(c2)n(C)c(=O)n3C)cc1`, the largest response in the series, negative = inhibition was 20.5%.
For `CC1CC(C)CN(CCCNC(=O)Cn2ncc3c([nH]c4ccccc43)c2=O)C1` (configuration not stated), the largest response in the series, negative = inhibition is 5.5%.
Take `S=C(Nc1cccc(Cl)c1)Nc1ccc2c(c1)OCCO2`: the largest response in the series, negative = inhibition is -5.75%.
Regarding `Cc1cc(-c2ccc(S(=O)(=O)N3CCc4ccccc4C3)s2)on1`, the largest response in the series, negative = inhibition was 12.5%.
For `CCOC(=O)C1=NOC(Cn2cc(C(C)=O)c(=O)[nH]c2=O)C1` (configuration not stated), the largest response in the series, negative = inhibition is 15.9%.
In the case of `Oc1ccccc1CN1CCN(C(c2ccccc2)c2ccccc2)CC1`, the largest response in the series, negative = inhibition is -13.4%.
The same measure, in the same setting: for `COc1cc(-c2nn3c(-c4cccc(C)c4)nnc3s2)cc(OC)c1OC` the value was 10.2%; for `CCOC(=O)N1CCN(S(=O)(=O)c2ccc(Br)cc2)CC1`, 12.6%.
As for `COc1cc(OC)c(C(=S)N2CCCC2)cc1OC`, the Potency was 20 µM (active).
Take `O=C(Nc1cccc(-c2cccc(Cl)c2)c1)C1CCN(C2CCC2)CC1`: the largest response in the series, negative = inhibition was -24.2%.
As to `Cc1cccc(COc2ccccc2/C=N/Nc2ccc([N+](=O)[O-])cc2)c1`, the largest response in the series, negative = inhibition was 24.5%.
Same read-out and setting: in the case of `CCc1nc(Nc2ccc(NC(C)=O)cc2)c2oc3ccccc3c2n1` it was 3.27%; in that of `O=C(/C=C/c1cccc([N+](=O)[O-])c1)N1CCN(Cc2ccccc2)CC1`, 2.23%.
In the case of `C/C(=N\Nc1ncc(Cl)cc1Cl)c1cccs1`, the Potency is 39.8 µM (active).
In the case of `OC(COc1ccc2ccccc2c1)CN1CCOCC1` (configuration not stated), the largest response in the series, negative = inhibition is 11.8%.
Take `Cc1ccc(C2NC(C(=O)O)CS2)cc1` (configuration not stated): the Potency is 70.8 µM (active).
On to `O=C(CCn1nnnc1CN1CCOCC1)N1CCC(c2ccccc2Cl)C1` (configuration not stated), for which the largest response in the series, negative = inhibition was 10.9%.
In the case of `c1ccc(-c2cc(-c3nnc4sc(-c5ccccn5)nn34)[nH]n2)cc1`, the largest response in the series, negative = inhibition is 0.622%.
For `C=CC1=C2C=C(C3CC3)N(CC(C)C)C=C2C(=O)C(C)(OC(=O)c2ccco2)C1=O` (configuration not stated), the largest response in the series, negative = inhibition was 5.15%.
For the compound `Cc1noc(C)c1-c1ccc2ncnc(NCc3ccc4[nH]ccc4c3)c2c1`, the largest response in the series, negative = inhibition is -0.183%.
Take `Cc1cccc(CNc2cc(-c3ccccc3Cl)ncn2)c1`: the largest response in the series, negative = inhibition is 20.2%.
On to `CCOC(=O)N1CCN(C(=O)C(=O)Nc2sc3c(c2C#N)CC(C)(C)OC3)CC1`, for which the largest response in the series, negative = inhibition was -14.6%.
Consider `CSc1nsc(SC)c1NC(=O)OC1CCCCC1`, for which the Potency was 56.2 µM (active).
With `CCCCc1nc(SCC(=O)Nc2nnc(C(C)C)s2)n[nH]1`, the largest response in the series, negative = inhibition is 2.56%.
Turning to `O=C1OC2(CCCCC2)CC2=C1C1O[C@](c3ccsc3)(Cc3ccccc31)O2`, the largest response in the series, negative = inhibition was -2.9%.
Turning to `CCOC(=O)[C@]1(C(/C=C/c2ccco2)NC(=O)OC)CCCC1=O` (some centres not stated), the largest response in the series, negative = inhibition was -6.29%.
`COc1c(O)c2c(=O)cc(OC)c3c4c(OC)cc(=O)c5c(O)c(OC)c6c(c(c1C[C@@](C)(O)[C@H]6C(C)=O)c23)c54`: the largest response in the series, negative = inhibition is -14.1%.
Regarding `C=CCn1c(CSc2nc3ccccc3s2)nnc1SCC(=O)NCc1ccco1`, the Potency is 15.8 µM (active).
Turning to `Cc1c(C)c(C)c2[nH]c(=S)[nH]c2c1C`, the largest response in the series, negative = inhibition is 7.86%.
For the compound `COc1ccc(C2CC(c3ccc([N+](=O)[O-])cc3)=NN2C(C)=O)cc1` (configuration not stated), the largest response in the series, negative = inhibition was 0.697%.
On the same count and under the same terms, for `Cc1cc(S(=O)(=O)NCC(C)C)ccc1OCC(=O)NC1CC1` the value was 18.8%.
For the compound `O=C(COc1ccccc1)Nc1ccc(C(=O)N2CCCC2)cc1`, the largest response in the series, negative = inhibition was 22.7%.
Consider `Cc1cccc2c1-c1sc(C(=O)NCCCN3CCc4ccccc4C3)cc1CO2`, for which the Potency is 44.7 µM (active).
For `S=c1[nH]nc(-c2cccs2)n1/N=C/c1cn(-c2ccccc2)nc1-c1ccc(Cl)cc1`, the largest response in the series, negative = inhibition is -17.4%.
The same measure, in the same setting: for `CS(=O)(=O)Nc1cccc(C2=NN(C(=O)c3cccc(F)c3)C(c3cccs3)C2)c1` (configuration not stated) the value was 4.93%; for `COc1ccc(/C=C2\SC(=S)N(CCC(=O)Nc3ccccn3)C2=O)cc1OC`, 11%.
For the compound `CC(C)=CCc1c(O)c(CC=C(C)C)c2occ(-c3ccc(O)cc3)c(=O)c2c1O`, the largest response in the series, negative = inhibition was -6.29%.
Consider `O=C(Oc1ccc(Br)cc1C(=S)N1CCOCC1)c1cccc([N+](=O)[O-])c1`, for which the Potency was 50.1 µM (active).
As for `CCOc1ccc(C2C3=C(CCCC3=O)N(CC(=O)O)C3=C2C(=O)CCC3)cc1`, the largest response in the series, negative = inhibition is -3.36%.
In the case of `CCOc1ccccc1/C=N/NC(=O)CNC(=O)COc1ccccc1`, the largest response in the series, negative = inhibition was 13.5%.
For the compound `CCCCN(C)CCCNC(=O)c1cc(-c2cccs2)nc2ccccc12`, the largest response in the series, negative = inhibition is -6.84%.
For `CC1CCN(c2ccc([N+](=O)[O-])cc2C(N)=O)CC1`, the largest response in the series, negative = inhibition was 9.05%.
With `COc1cc(CNC2CCCC2)c(Br)cc1OCc1ccccc1`, the largest response in the series, negative = inhibition is 9.9%.
Take `O=C(Nc1ccccc1Cl)/C(Cl)=C(\Cl)S(=O)c1ccccc1` (configuration not stated): the Potency is 6.31 µM (active).
Take `CCC(=O)Nc1ccc(-c2ccc(N3CCCCC3)nn2)cc1`: the largest response in the series, negative = inhibition was 14.4%.
In the case of `C=CCn1c(SCC(=O)Nc2nc3ccccc3s2)nnc1-c1ccccc1O`, the largest response in the series, negative = inhibition is -3.27%.
For the compound `CC(=O)c1ccc(S(=O)(=O)NCc2nnnn2-c2ccccc2)cc1`, the largest response in the series, negative = inhibition was 25.6%.
Same read-out and setting: in the case of `CCC(C)C(NC(=O)C1CCC(=O)N1C(=O)OCc1ccccc1)C(=O)NC(C(=O)N1CCCC1C(N)=O)C(C)CC` (configuration not stated) it was 18.8%.
As to `COC(=O)c1c(NC(=O)c2ccc(S(=O)(=O)N3CCOCC3)cc2)sc2c1CCN(C(C)C)C2`, the largest response in the series, negative = inhibition was 6.28%.
With `Brc1ccc(-c2csc(N/N=C/c3ccc4c(c3)OCO4)n2)cc1`, the Potency was 2.82 µM (active).
As for `Cc1ccc(C(=O)NCCN2CCOCC2)cc1C`, the largest response in the series, negative = inhibition is 11.9%.
Consider `CCc1ccc2nc(N(CCCN(C)C)C(=O)c3ccc4c(c3)OCCO4)sc2c1`, for which the largest response in the series, negative = inhibition is -7.75%.
Turning to `CCOc1ccc(C(c2c(C)[nH][nH]c2=O)c2c(C)[nH][nH]c2=O)cc1OCC`, the largest response in the series, negative = inhibition is 2.34%.
In the case of `O=C(Nc1nnc(S(=O)(=O)N2CCOCC2)s1)c1cccc(Br)c1`, the largest response in the series, negative = inhibition was 19.1%.
For `O=C(Nc1ccccc1)c1ccco1`, the largest response in the series, negative = inhibition was 19.8%.
Consider `CCn1c(SCc2cccc(C(=O)O)c2)nnc1-c1ccc(Cl)cc1`, for which the largest response in the series, negative = inhibition is 1.11%.
Regarding `Cn1c(SCC(=O)c2cccs2)nnc1-c1ccco1`, the Potency is 22.4 µM (active).
With `O=C(O)CN1c2cccc3cccc(c23)S1(=O)=O`, the largest response in the series, negative = inhibition was -16.8%.
Take `CC(=O)Nc1ccc(NC(=O)CC2CCCC2)cc1`: the largest response in the series, negative = inhibition is 1.03%.
`CCCCCn1c(SCCC(C)C)nc2c1c(=O)[nH]c(=O)n2C`: the Potency was 28.2 µM (active).
In the case of `Nn1cnnc1N/N=C/c1cc([N+](=O)[O-])c(Cl)cc1Cl`, the Potency was 50.1 µM (active).
For `O=C(C1CCCO1)N1CCN(S(=O)(=O)c2ccc(Br)cc2)CC1` (configuration not stated), the largest response in the series, negative = inhibition was -3.46%.
Turning to `COc1cc(/C=N/NC(=O)c2cccnc2)ccc1OC(=O)c1cccc(Br)c1`, the largest response in the series, negative = inhibition is 9.75%.
On to `Cc1cccc(N2CCN(C(=O)CCS(=O)(=O)c3ccc4c(c3)NC(=O)C(C)S4)CC2)c1C` (configuration not stated), for which the largest response in the series, negative = inhibition is 10.9%.
As for `CC/C=C/C(=O)N1CC2(CC(c3cccc(NC(=O)CC)c3)=NO2)C[C@H]1C(N)=O` (some centres not stated), the largest response in the series, negative = inhibition was -8.44%.
Turning to `CCc1c(C)[nH]c(=S)c(C#N)c1C`, the Potency was 12.6 µM (active).
As to `COc1ccc(C(=O)/C=C/c2cccnc2)c(OC)c1`, the largest response in the series, negative = inhibition was 9.73%.
On to `Nc1ccccc1SC(C[N+](=O)[O-])c1ccccc1` (configuration not stated), for which the Potency was 7.94 µM (active).
For the compound `COc1cc(OC)cc(C(=O)Nc2nnc(SCC(=O)NCC3CCCO3)s2)c1` (configuration not stated), the largest response in the series, negative = inhibition was -4.79%.
Still for that read-out and setting: for `COc1cc(Cl)c(C)cc1NC(=O)CN1CCCCCC1` the value was 1.55%; for `O=C(c1cn(-c2ccccc2)nc1-c1cc2ccccc2oc1=O)N1CCOCC1`, -5.03%.
For `O=[N+]([O-])c1c(NCCO)cc(Sc2nc3ccccc3s2)c2nonc12`, the Potency is 6.31 µM (active).
With `Cn1nnc(NC(=S)NC(=O)c2ccccc2)n1`, the Potency was 35.5 µM (active).
For `NC(=O)c1c(NC(=O)c2ccccc2)sc2c1CCCC2`, the largest response in the series, negative = inhibition was 4.07%.
`CC1(C(=O)NNC(=S)NCC2CCCO2)CC1(Cl)Cl` (configuration not stated): the largest response in the series, negative = inhibition is 17.2%.
As for `CCOc1ccccc1Nc1ccc2nonc2c1[N+](=O)[O-]`, the largest response in the series, negative = inhibition was 1.09%.
On to `COc1cc(-c2c(-c3ccc4c(c3)OCO4)noc2C)ccc1F`, for which the largest response in the series, negative = inhibition was -12.4%.
With `Cc1nc(-c2ccc(Cl)cc2)sc1C(=O)NN`, the largest response in the series, negative = inhibition is 5.7%.

Source of the values: PubChem BioAssay AID1490 (National Center for Advancing Translational Sciences (NCATS), 2009).
